Screening data: PubChem, several laboratories
Only some compounds are listed: those with a hit (about 2.9% of all), similar ones and a draw of the others.
FBA Mtb inh: Mtb fructose-bisphosphate aldolase inhibition; P9WQA3; purified M. tuberculosis FBA, fluorescence read-out; inhibition, % at 1 µM; 360,000 tested, 2.3% active; in the data active means inhibition above about 27%;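 further: 0% = vehicle and 100% = reference inhibitor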
Target sequence (P9WQA3 whole entry, looked up): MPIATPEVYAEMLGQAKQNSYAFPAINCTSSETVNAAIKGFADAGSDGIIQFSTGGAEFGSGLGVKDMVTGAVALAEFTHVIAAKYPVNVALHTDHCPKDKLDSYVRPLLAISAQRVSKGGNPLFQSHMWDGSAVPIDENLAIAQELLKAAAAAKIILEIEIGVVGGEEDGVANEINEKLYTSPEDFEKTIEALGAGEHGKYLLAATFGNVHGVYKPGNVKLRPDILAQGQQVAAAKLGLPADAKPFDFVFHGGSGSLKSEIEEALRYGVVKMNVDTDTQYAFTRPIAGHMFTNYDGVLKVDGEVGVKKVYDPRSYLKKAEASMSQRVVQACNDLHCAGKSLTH
Mtb hypoxia rep: Mtb hypoxia fluorescent reporter inhibition; 300,000 tested, 0.1% active; fluorescence inhibition, % (concentration not given with the values); M. tuberculosis hypoxia-regulated fluorescent reporter, fluorescence; AID 1159583; in the data active means fluorescence inhibition mostly above about 23%, no sharp cut-off; inactive means mostly below about 17%
Mtb BioA inh: BioA (M. tuberculosis) enzyme inhibition | AID 602481 | inhibition, % at 9.99 µM | 360,000 tested, 0.096% active | purified M. tuberculosis BioA enzyme, plate reader; in the data active means inhibition above about 40%
GDH-TPI counter: GDH-TPI coupled enzyme inhibition counter-screen; GDH-TPI coupled enzyme counterscreen, NADH absorbance; inhibition, % at 4.8 µM; 360,000 tested, 1.2% active; AID 588335; in the data active means inhibition above about 30%;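 further: 0% = DMSO wells and 100% = wells lacking the enzyme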
FadD28 binding: blocks FadD28 binding to the bisubstrate probe. fluorescence polarization. inhibition, % at 12.5 µM. 360,000 tested, 0.22% active; in the data active means inhibition above about 8.5%, passing the limit was not always enough
Starred values were filed as active, the others as inactive; ? = inconclusive; . = not tested or not shown; + = active, no number.

SMILES | FBA Mtb inh | Mtb hypoxia rep | Mtb BioA inh | GDH-TPI counter | FadD28 binding
COc1cccc(-c2c(C(=O)N/N=C/c3ccc(C)o3)nnn2-c2nonc2N)c1 | -1 | . | -2 | 47* | -4
O=C(CN1CCN(S(=O)(=O)c2ccc(Br)cc2)CC1)NN=Cc1ccco1 | . | 7 | . | . | .
C(=N\NC1=NCCCCC1)/c1c[nH]c2ccccc12 | -4 | . | . | 39* | -1
NC(=O)c1cccc2c1-c1ccccc1/C2=N/NC(N)=S | -2 | . | . | 41* | 0
Cc1ccc(SCc2c(C(=O)NN=Cc3ccc4c(c3)OCO4)nnn2-c2nonc2N)cc1 | . | 1 | . | . | .
NS(=O)(=O)c1ccc(C(=O)Nc2ccc(-c3nc4cccnc4s3)cc2)cc1 | 19 | 0 | -2 | 15 | -2
O=C(NC(=S)Nc1cc([N+](=O)[O-])ccc1O)c1ccc2c(c1)OCO2 | -1 | 5 | 0 | 21 | 13*
Cc1cccc(Nc2c([N+](=O)[O-])c(=O)oc3ccccc23)c1 | -4 | -4 | . | 32* | -3
C[C@@H]1CN([C@@H](C)CO)C(=O)c2cccc(NC(=O)Nc3ccc(F)cc3)c2O[C@@H]1CN(C)S(=O)(=O)c1ccc(F)cc1 | . | . | 0 | . | .
O=C(N/N=C/C=C/c1ccccc1)c1cnccn1 | -5 | . | -1 | 48* | 1
CCC1(C)Cc2ccccc2-c2nc(NCCCO)n(C)c(=O)c21 (stereo not given) | 163* | 5 | 0 | -1 | -5
COC(=O)[C@]1(CC(C)C)N[C@H](c2ccc(-c3ccc(OC)cc3)cc2)[C@@H]2C(=O)N(C)C(=O)[C@@H]21 | 132* | . | -1 | 15 | -1
COc1ccccc1-c1ccc2c(c1)O[C@@H](CN(C)S(=O)(=O)c1ccccc1)[C@@H](C)CN([C@@H](C)CO)S2(=O)=O | . | . | 4 | . | .
N#CCCn1cc(C(=O)Nc2ccc([N+](=O)[O-])cc2)c(-c2ccccc2)n1 | -1 | 12 | 4 | 38* | -5
C[C@H]1CN([C@@H](C)CO)C(=O)c2ccccc2-c2ccccc2CO[C@H]1CN(C)Cc1cccc(O)c1 | . | . | 2 | . | .
CCOC(=O)c1sc(=S)n(-c2ccccc2)c1N | -3 | 6 | -1 | 34* | -3
CCc1nn2cc(-c3ccccc3)nc2s1 | -4 | 3 | 0 | 4 | 1
CC(C)NC(=O)[C@@]1(C)c2ccccc2C(=O)N(Cc2ccccc2)[C@H]1c1ccc(CO)cc1 | . | . | 0 | . | .
C(/C=C/c1ccco1)=N/N1CCN(c2ccccc2)CC1 | -3 | . | -2 | 47* | -4
C[C@@H]1CN([C@@H](C)CO)C(=O)c2cc(NC(=O)c3ccccc3)ccc2O[C@@H](C)CCCCO[C@@H]1CN(C)C(=O)Nc1ccc(C(F)(F)F)cc1 | . | . | -3 | . | .
CCCNC(=O)Nc1ccc2c(c1)OC[C@H](C)N(C)C[C@@H](C)[C@H](OC)CN(C)C2=O | . | . | 0 | . | .
CCOC(=O)c1cc(OC)c2cccc(CN3CCC(C)(C(=O)NCCOC)C3)c2c1 (stereo not given) | 28* | . | 0 | 20 | -3
COc1cc(/C=C/c2ccc3c([N+](=O)[O-])cccc3n2)ccc1OCC(=O)O | -4 | 77* | 0 | 39* | -2
CCN1CCSc2ccc(C(=O)NCc3ccccc3C)cc21 | 129* | 4 | -1 | 12 | -1
C[C@@H]1CN([C@H](C)CO)C(=O)Cc2cc(NS(=O)(=O)c3ccccc3)ccc2O[C@H]1CN(C)Cc1ccc2c(c1)OCO2 | . | . | 1 | . | .
SMILES | FBA Mtb inh | Mtb hypoxia rep | Mtb BioA inh | GDH-TPI counter | FadD28 binding
COc1cccc(C=NN2CCOCC2)c1O | . | -5 | . | . | .
CCOc1ccc(NC(=O)C2C(c3ccccc3)C2(Cl)Cl)cc1 (stereo not given) | 1 | -9 | -4 | 17 | -1
Cc1ccccc1S(=O)(=O)N1C[C@H](O)COC[C@@H]2O[C@H](CC(=O)N3CCC(Cc4ccccc4)CC3)CC[C@H]21 | . | . | 2 | . | .
Nc1ccc2nc(-c3cccs3)[nH]c2c1 | + | 3 | -1 | 29 | -3
CCCCn1c(=NC(=O)c2ccco2)c(C(=O)OCC)cc2c(=O)n3ccccc3nc21 | 197* | 3 | -1 | 8 | -1
CC1=CC=CN2C1=NC(=O)CC2(C)C(=O)N(CC(=O)NC1CCCC1)c1cc(C)cc(C)c1 (stereo not given) | 174* | 1 | . | 7 | 0
c1ccc(-c2c(-c3ccccc3)n(Cc3ccco3)c3ncnc(NCCCn4ccnc4)c23)cc1 | 9 | 19 | 2 | 2 | -5
Cn1c(N/N=C/c2c[nH]c3ccccc23)nc2ccccc21 | 2 | . | 0 | 58* | ?
Cc1noc(C)c1S(=O)(=O)Nc1ccc2c(c1)C(=O)N([C@@H](C)CO)C[C@@H](C)[C@@H](CN(C)C(=O)Nc1ccc3c(c1)OCO3)O2 | . | . | 2 | . | .
CC(=O)OC1CC[C@@]2(C)C(=CCC3C4CCC(C(C)=O)[C@@]4(C)CCC32)C1 (stereo not given in full) | . | 8 | . | . | .
COc1ccccc1CN1C[C@@H](C)[C@@H](OC)CN(C)C(=O)c2cc(NC(C)=O)ccc2OC[C@@H]1C | . | . | -4 | . | .
O=C(C[C@@H]1CC[C@H](NS(=O)(=O)c2ccc(F)cc2)[C@@H](CO)O1)NCCN1CCCCC1 | . | . | -3 | . | .
COc1ccc(N2C(=O)CS/C2=N\C(=S)Nc2ccccc2)cc1 | 0 | . | -6 | 37* | 0
COc1ccccc1-c1ccc(C(=O)O)o1 | 131* | . | . | 5 | -1
COc1ccc(-c2nc(C#N)c(N3CCC(C(N)=O)CC3)o2)cc1OC | + | 11 | -1 | 21 | 0
CC(=O)NS(=O)(=O)c1ccc(NC(=O)/C=C/c2cn(-c3ccccc3)nc2-c2ccccc2)cc1 | -4 | -1 | 0 | 43* | -6
CCCNC(=O)C[C@H]1CC[C@H]2[C@@H](COc3ccc(NC(=O)CCC)cc3C(=O)N2C)O1 | . | . | 0 | . | .
COCC(=O)N(C)C[C@H]1Oc2ncc(Br)cc2C(=O)N([C@@H](C)CO)C[C@@H]1C | . | . | 1 | . | .
O=C(/C=C/c1ccc2c(c1)OCO2)Nc1nc(-c2ccccc2)cs1 | 3 | . | -1 | 46* | -2
CS(=O)(=O)Nc1ccc2c(c1)[C@H]1C[C@H](CC(=O)NCc3ccc(-c4ccccc4)cc3)O[C@@H](CO)[C@H]1O2 | . | . | 0 | . | .
COc1ccc2nc(C)cc(N/N=C/c3ccccc3)c2c1 | 4 | . | 2 | 0 | -1
CSc1ccc(/C=C/C(=O)N2CCN(c3ccccn3)CC2)cc1 | 5 | 4 | 4 | 32* | -1
CCCC#Cc1cnc2c(c1)C(=O)N([C@@H](C)CO)C[C@H](C)[C@H](CN(C)C(=O)Nc1ccccc1OC)O2 | . | . | -3 | . | .
COc1cccc(-n2c(SCC(=O)N3CCOCC3)nnc2-c2c[nH]c3ccccc23)c1 | 5 | 5 | -1 | 11 | -3
C[C@H](CO)N1C[C@H](C)[C@H](CN(C)C(=O)Nc2ccc(F)cc2)Oc2ccc(NS(=O)(=O)c3ccc(F)cc3)cc2CC1=O | . | . | -3 | . | .
SMILES | FBA Mtb inh | Mtb hypoxia rep | Mtb BioA inh | GDH-TPI counter | FadD28 binding
O=C(N/N=C\c1ccc2c(c1)OCO2)c1ccco1 | 4 | . | . | 43* | -3
COCCn1c(-c2ccc(SC)cc2)nc2c1c(=O)[nH]c(=O)n2CC(C)C | + | 6 | 1 | 21 | -1
COc1ccc(N=C2S/C(=C\c3ccco3)C(=O)N2CC(C)C)cc1 | -1 | . | 0 | -3 | -1
O=C1N=C(N2C=CC(=C3C=CNC=C3)C=C2)/C(=C/N=NC(=O)c2ccccc2O)S1 | -5 | . | -1 | 53* | 0
CC(=O)C1=C(O)C(=CC=Cc2ccccc2)OC1=O | 2 | . | 0 | 31* | 3
COc1ccc(-c2nc(C#N)c(NCCCN(C)C)o2)cc1OC | + | -3 | 0 | 12 | -4
Cn1cnnc1SC/C(O)=C(\C#N)c1nc2ccccc2[nH]1 | -1 | -11 | . | 28 | 0
